The text below walks through data of publication PMC11062922 (Nature Chemical Biology, 2023).

Holding throughout (design): species or system human, MV4-11 + K-562 + COLO205 + SK-N-BE2 + OVCAR-8
One assay concerns AKT3. Particulars: read-out: apparent Kd, compound concentrations: 100 nM and 1000 nM (sheet 'Samples'), n = 1.
Another assay deals with CDK16. Particulars: read-out: apparent Kd; compound concentrations: 100 nM and 1000 nM (sheet 'Samples'), CATDS: 8.8636413805305694E-2; n = 1.
In another assay the test system is CDK2. The conditions noted are these: read-out: apparent Kd; compound concentrations: 100 nM and 1000 nM (sheet 'Samples'), CATDS: 0.14540297909740599; n = 1.
Another assay relates to CDK5. The conditions noted are these: read-out: apparent Kd; compound concentrations: 100 nM and 1000 nM (sheet 'Samples'), CATDS: 0.117408744054376; n = 1.
The next assay concerns CDK6. The conditions noted are these: read-out: apparent Kd; compound concentrations: 100 nM and 1000 nM (sheet 'Samples'), CATDS: 8.47728191524936E-2; n = 1.
The subject of a further assay is CSNK2A1;CSNK2A3. The conditions noted are these: read-out: apparent Kd; compound concentrations: 100 nM and 1000 nM (sheet 'Samples'), CATDS: 0.11670425999811999; n = 1.
A further assay has as its system CSNK2A2. The conditions noted are these: read-out: apparent Kd; compound concentrations: 100 nM and 1000 nM (sheet 'Samples'), CATDS: 0.126102528289014; n = 1.
The test system of another assay is FLT3. The conditions noted are these: read-out: apparent Kd, compound concentrations: 100 nM and 1000 nM (sheet 'Samples'), n = 1.
The next assay has as its system MYLK3. Particulars: read-out: apparent Kd, n = 1.
The subject of the next assay is ATM. Particulars: read-out: apparent Kd, n = 1.
Another assay concerns GAK. Particulars: read-out: apparent Kd; compound concentrations:100 nM and 1000 nM (sheet 'Samples'); n = 1.
The subject of the next assay is MAPK10. Particulars: read-out: apparent Kd; compound concentrations:100 nM and 1000 nM (sheet 'Samples'); n = 1.
The next assay concerns MTOR. The conditions noted are these: read-out: apparent Kd; compound concentrations:100 nM and 1000 nM (sheet 'Samples'); n = 1.
The subject of the next assay is PIK3CA. The conditions noted are these: read-out: apparent Kd; compound concentrations:100 nM and 1000 nM (sheet 'Samples'); n = 1.
For a further assay, the system named is PLK4. The conditions noted are these: read-out: apparent Kd; compound concentrations:100 nM and 1000 nM (sheet 'Samples'); n = 1.
The test system of a further assay is PRKACG. The conditions noted are these: read-out: apparent Kd; compound concentrations:100 nM and 1000 nM (sheet 'Samples'); n = 1.
A further assay concerns PRKAG1. Particulars: read-out: apparent Kd; compound concentrations:100 nM and 1000 nM (sheet 'Samples'); n = 1.
Another assay deals with PRKAG2. The conditions noted are these: read-out: apparent Kd; compound concentrations:100 nM and 1000 nM (sheet 'Samples'); n = 1.
A further assay has as its system SIK2. The conditions noted are these: read-out: apparent Kd; compound concentrations:100 nM and 1000 nM (sheet 'Samples'); n = 1.
A further assay has as its system TNIK. The conditions noted are these: read-out: apparent Kd; compound concentrations:100 nM and 1000 nM (sheet 'Samples'); n = 1.
For the next assay, the system named is CDC42BPG. The conditions noted are these: read-out: apparent Kd; compound concentrations: 100 nM and 1000 nM (sheet 'Samples'), CATDS: 0.370471808138506; n = 1.
The test system of the next assay is PIK3C3. Particulars: read-out: apparent Kd; compound concentrations:100 nM and 1000 nM (sheet 'Samples'); n = 1.
Another assay concerns GSK3A. The conditions noted are these: read-out: apparent Kd; compound concentrations: 100 nM and 1000 nM (sheet 'Samples'), CATDS: 0.228409862678119; n = 1.
In the next assay the test system is MTHFD1. Particulars: read-out: apparent Kd; compound concentrations: 100 nM and 1000 nM (sheet 'Samples'), CATDS: 0.40947747984703597; n = 1.
The next assay has as its system AKT2. The conditions noted are these: read-out: apparent Kd; compound concentrations: 100 nM and 1000 nM (sheet 'Samples'), CATDS: 0.43921962783060797; n = 1.
The next assay concerns MAP2K3. The conditions noted are these: read-out: apparent Kd; compound concentrations: 100 nM and 1000 nM (sheet 'Samples'), CATDS: 0.58030400025916395; n = 1.
The mark [1] stands for this setting: compound concentrations:100 nM and 1000 nM (sheet 'Samples').

Structures are written as SMILES. Where two headings read alike, the source gives them in different places.

Regarding `NS(=O)(=O)c1ccc(Nc2cc(-c3ccc(O)c(F)c3)n[nH]2)cc1` [GW831091X], the potency estimated from few doses in the assay with AKT3 (CATDS: 8.6052459279118296E-2) is 1690 nM; in the assay on CDK16, 1550 nM; with CDK2, 491 nM; with CDK5 it was 759 nM; in the assay with CDK6, 1770 nM; with CSNK2A1;CSNK2A3, 770 nM. Further, the potency estimated from few doses with CSNK2A2 is 652 nM; in the assay with FLT3 (CATDS: 0.40008712572593402) it was 99.2 nM; with MYLK3 (compound concentrations: 100 nM and 1000 nM (sheet 'Samples'), CATDS: 8.3976923453049093E-2), 1830 nM.

For the molecule `Cc1cnc(N)c(/C=C/c2cncc(C(=O)NCCc3ccc(Cl)cc3Cl)c2)c1.Cl` [GSK190937A], the potency estimated from few doses with ATM (compound concentrations: 100 nM and 1000 nM (sheet 'Samples'), CATDS: 1) was 186 nM.

Take `COc1ccc2[nH]c3c4[nH]c5ccc(OC)cc5c4c4c(c3c2c1)C(=O)NC4=O` [GW296115X]: the potency estimated from few doses with ATM (setting [1]) is 204 nM; in the assay on GAK it was 543 nM; in the assay on MAPK10, 1050 nM; with MTOR it was 741 nM; in the assay with MYLK3 (setting [1]) it was 834 nM; in the assay on PIK3CA, 254 nM. Further, the potency estimated from few doses with PLK4 is 581 nM; with PRKACG, 655 nM; in the assay on PRKAG1, 1550 nM; in the assay on PRKAG2 it was 1670 nM; in the assay with SIK2 it was 923 nM; with TNIK, 1700 nM.

Turning to `CC(C)c1ccc(-c2cc(-c3c[nH]nc3-c3ccccn3)ccn2)cc1` [GW682841X], the potency estimated from few doses in the assay on ATM (compound concentrations: 100 nM and 1000 nM (sheet 'Samples'), CATDS: 0.768793574743593) was 216 nM; in the assay with CDC42BPG, 1220 nM.

On to `Cc1cn2c(=O)cc(N3CCOCC3)nc2n1Cc1cccc(Cl)c1Cl` [GSK2334006A], for which the potency estimated from few doses with ATM (setting [1]) is 280 nM; in the assay on PIK3C3 it was 61.5 nM.

Regarding `CS(=O)(=O)Nc1ccc(N/C=C2\C(=O)Nc3ccccc32)cc1` [GW278681X], the potency estimated from few doses in the assay on AKT3 (CATDS: 0.228798391958558) is 1780 nM; with FLT3 (CATDS: 0.41420685455441397), 358 nM; with MYLK3 (compound concentrations: 100 nM and 1000 nM (sheet 'Samples'), CATDS: 0.45144948525054202), 306 nM.

On to `Cn1cc(C2=C(c3cn(C)c4cc(C(N)=O)ccc34)C(=O)NC2=O)c2ccccc21` [RO0319317-000], for which the potency estimated from few doses with ATM (compound concentrations: 100 nM and 1000 nM (sheet 'Samples'), CATDS: 0.45876429377403) was 142 nM; with GSK3A, 860 nM; in the assay with MTHFD1 it was 175 nM.

Consider `Nc1c(C(=O)c2ccc(C#CCN3CCOCC3)cc2)cnn1-c1ccc(F)cc1` [RO1153136-000], for which the potency estimated from few doses in the assay on AKT2 was 2590 nM; in the assay on MAP2K3 it was 1470 nM.
